Measured values taken from PubChem BioAssay (NCATS).
Records with an inconclusive call do not appear. A call without a number means that no potency is given here. Calls of active or inactive are those of the source. Calls follow the shape of the dose curve; as a rule, active = well fitted inhibition curve with a large enough effect; inconclusive = small, poorly fitted or top-dose-only effect; inactive = flat fitted curve, though single readings scatter.

The compounds below were run against Ubiquitin carboxyl-terminal hydrolase 1 (Homo sapiens) (UniProt O94782) (assay: Inhibitors of USP1/UAF1: Pilot qHTS (AID 504865; also: nearly all actives have a fitted effect of over 35% in size)). Settings: purified USP1/UAF1, Ub-rhodamine cleavage fluorescence; series mostly up to 54.9 µM.
From the text: Deubiquitinating enzymes (DUBs) are a class of enzymes that can cleave isopeptide bond formed between the C-terminal carboxylate of ubiquitin and a lysine side-chain amino group on the target protein. Among them, ubiquitin specific proteases (USPs) constitute the largest DUB family. Human USPs are emerging as promising targets for pharmacological intervention because of their connection to a number of human diseases, including prostate, colon and breast cancer (1, 2), pediatric acute lymphoblastic leukemia (3), and familial cylindromatosis (4). The advantage of inhibiting USPs lies in the potential specificity of therapeutic intervention that can lead to better efficacy and reduce nonspecific side effects.
In a collaboration between the University of Delaware and the NIH Chemical Genomics Center, a high-throughput screen assay was developed to screen for USP1/UAF1 inhibitors. This miniaturized assay has a fluorescent read-out and is used to screen the NIH Molecular Libraries Small Molecule Repository (MLSMR) in order to identify a small molecule that inhibits USP1.
NIH Chemical Genomics Center [NCGC]
NIH Molecular Libraries Probe Centers Network [MLPCN]
Assay Submitter (PI): Zhihao Zhuang, University of Delaware
1. Priolo, C., et al. (2006) The isopeptidase USP2a protects human prostate cancer from apoptosis. Cancer Res 66, 8625-8632
2. Popov, N., et al. (2007) The ubiquitin-specific protease USP28 is required for MYC stability. Nat Cell Biol 9, 765-774
3. De Pitta, C., et al. (2005) A leukemia-enriched cDNA microarray platform identifies new transcripts with relevance to the biology of pediatric acute lymphoblastic leukemia. Haematologica 90, 890-898
4. Kovalenko, A., et al. (2003) The tumour suppressor CYLD negatively regulates NF-kappaB signalling by deubiquitination. Nature 424, 801-805
3 microliters of reagents (buffer in columns 3 and 4 as negative control and 1nM USP1/UAF1 complex in columns 1, 2, and 5-48) are dispensed into Greiner black solid bottom 1536-well assay plates. Compounds are then transferred via Kalypsys pin tool equipped with 1536-pin array (10nl slotted pins, V&P Scientific, San Diego, CA). Following an incubation step of 15 min at room temperature, 1ul of Ub-Rho substrate (150nM final concentration) is added to initiate the reaction. The plates are immediately centrifuged at 1000 rpm for 15 seconds, and subsequently transferred to a ViewLux high-throughput CCD imager (PerkinElmer) wherein kinetic measurements of fluorescence are acquired using 480 nm excitation/540 nm emission filter set (6 reads every 60 seconds, see Table 1). All reagents are diluted in an assay buffer consisting of 50mM HEPES (pH 7.8), 0.5mM EDTA, 0.1 mg/ml BSA, 1mM TCEP, and 0.01% Tween-20.
Potency is read from the fitted curve at half-maximal effect.

Chain of Ubiquitin carboxyl-terminal hydrolase 1 (Homo sapiens) (O94782 whole entry, looked up): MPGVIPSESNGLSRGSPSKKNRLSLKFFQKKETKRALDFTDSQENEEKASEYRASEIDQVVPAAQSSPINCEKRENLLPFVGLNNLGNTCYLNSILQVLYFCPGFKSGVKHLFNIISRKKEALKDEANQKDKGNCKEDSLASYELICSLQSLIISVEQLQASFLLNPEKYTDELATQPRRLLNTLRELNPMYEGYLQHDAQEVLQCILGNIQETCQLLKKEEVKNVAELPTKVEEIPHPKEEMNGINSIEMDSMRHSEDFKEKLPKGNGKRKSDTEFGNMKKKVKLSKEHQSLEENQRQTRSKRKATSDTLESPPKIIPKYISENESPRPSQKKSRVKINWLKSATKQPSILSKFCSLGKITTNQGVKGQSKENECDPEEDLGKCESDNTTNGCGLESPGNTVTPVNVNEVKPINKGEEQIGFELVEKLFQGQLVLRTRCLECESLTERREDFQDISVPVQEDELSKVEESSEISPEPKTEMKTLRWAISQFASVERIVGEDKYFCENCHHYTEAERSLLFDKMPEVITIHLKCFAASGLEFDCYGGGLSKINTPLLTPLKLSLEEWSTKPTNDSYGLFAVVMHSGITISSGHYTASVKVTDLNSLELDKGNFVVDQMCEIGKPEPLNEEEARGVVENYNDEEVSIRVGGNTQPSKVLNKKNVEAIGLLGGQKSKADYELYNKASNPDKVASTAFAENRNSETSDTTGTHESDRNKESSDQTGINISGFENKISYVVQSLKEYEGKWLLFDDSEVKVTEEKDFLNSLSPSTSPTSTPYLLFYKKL

SMILES	Potency
Cc1noc(C)c1-c1cc(N(C)C)ncn1	inactive
CN1CCN(c2ncncc2-c2ccc(C(=O)N(C)C)cc2)CC1	inactive
c1ccc2c(NC3CCNCC3)nc(-c3ccoc3)nc2c1	inactive
COc1ccc(CCNC[C@@H](O)c2ccc(O)cc2)cc1OC	inactive
COC1=C(OC)C(=O)C(C/C=C(\C)CC/C=C(\C)CC/C=C(\C)CC/C=C(/C)CC/C=C(\C)CC/C=C(\C)CC/C=C(\C)CC/C=C(\C)CC/C=C(\C)CCC=C(C)C)=C(C)C1=O	inactive
COc1ccc(Oc2ncc3nc(C)c(=O)n(-c4ccccc4)c3n2)cc1	inactive
CCNc1ncc2ncc(=O)n(C3CC3)c2n1	inactive
CN(C)Cc1ccccc1-c1cncnc1Nc1ccccc1	inactive
Clc1ccccc1-c1nccc(NCc2cccs2)n1	28.2 µM (active)
Cc1nc2cnc(N3CCN(C)CC3)nc2n(-c2ccccc2)c1=O	inactive
COc1ccc(-c2nc3cnc(N4CCNCC4)nc3n(-c3ccc(OC)cc3)c2=O)cc1	inactive
COc1ccc(CNc2ccnc(-c3ccc4c(c3)OCO4)n2)c(OC)c1	inactive
Cc1nc2cnc(N3CCN(C)CC3)nc2n(CCC#N)c1=O	inactive
c1cncc(-c2cncnc2NC2CCNCC2)c1	inactive
c1ccc(Nc2cc(-c3ccoc3)ncn2)cc1	inactive
COc1ccc(CNc2ncnc3ccc(-c4ccccc4OC)cc23)c(OC)c1	inactive
COc1ccc(-n2c(=O)c(C)nc3cnc(OC)nc32)cc1	inactive
COCCn1c(=O)cnc2cnc(Oc3ccc(OC)cc3)nc21	inactive
Cc1noc(C)c1-c1cncnc1N(C)Cc1ccco1	inactive
COc1ccc(-n2c(=O)c(-c3cccs3)nc3cnc(N(C)C)nc32)cc1	inactive

SMILES	Potency
CS(=O)(=O)Nc1cccc(-c2nccc(NCc3ccccc3)n2)c1	inactive
Fc1ccc(Nc2ncncc2-c2ccccc2C(F)(F)F)cc1	inactive
Cc1cccc(CNc2cc(-c3c(C)noc3C)ncn2)c1	inactive
Cn1c(=O)c(-c2cccs2)nc2cnc(OCc3ccccc3)nc21	inactive
O=c1cnc2cnc(Nc3ccccc3)nc2n1Cc1ccc(F)cc1	inactive
Cc1cnc(CNc2ncncc2-c2ccccc2C(F)(F)F)cn1	inactive
Cc1nc2cnc(Nc3ccccc3)nc2n(C2CC2)c1=O	inactive
CS(=O)(=O)Nc1cccc(-c2cncnc2Nc2ccc(F)cc2)c1	inactive
CN(C)C(=O)c1ccc(-c2cncnc2NCCc2cnc[nH]2)cc1	inactive
O=c1c(CCc2ccccc2)nc2cnc(N3CCOCC3)nc2n1Cc1cccs1	inactive
CN1CCN(c2ncc3nc(CCc4ccccc4)c(=O)n(C4CC4)c3n2)CC1	inactive
COc1ccc(-c2nc3cnc(Oc4cccc(Cl)c4)nc3n(CCC#N)c2=O)cc1	inactive
FC(F)(F)c1ccccc1-c1nccc(N2CCNCC2)n1	inactive
COc1ccccc1-c1cncnc1NCCN1CCOCC1	inactive
COCCNc1ncncc1-c1ccccc1OC	inactive
O=c1c(-c2cc(F)cc(F)c2)nc2cncnc2n1-c1ccccc1	inactive
COc1ccc(-n2c(=O)cnc3cnc(OC)nc32)cc1	inactive
CNc1ccnc(-c2ccccc2OC)n1	inactive
COc1ccccc1CNc1ncnc2ccc(-c3ccccc3CN(C)C)cc12	inactive
COCCn1c(=O)c(-c2ccc(Cl)cc2)nc2cnc(Oc3cccc(Cl)c3)nc21	inactive
